Our source for the composite z-score and z-score values is PubChem BioAssay.

The structures appear in SMILES notation. Active and inactive are the calls of the source. Unless noted, the rule behind the calls is not given here.

The subject of test [1] is Wnt5a (protein binding on small-molecule microarray). Put plainly: Wnt5a binders on small-molecule microarray, primary screen, biophysical, 635/667 nm fluorescence (AID 1142).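 Note: fluorescence read at 667 nm with signal to noise per printed feature.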 To be noted: 635 nm fluorescence, higher = more signal.
Test [2] is described as follows: cell viability in Huh7 cells, primary screen, cytotoxicity control for HCV replication inhibitor project, CellTiter-Glo luminescence, basal, 48 h (AID 1143).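 Note: Huh7 hepatoma cells carrying a hepatitis C replication reporter with no stimulus; test concentration not given here.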 To be noted: Huh7 HCV replicon, higher = more signal, called active from +8 up or from −8 down. (Cellular ATP, detected with luciferase, serves as a proxy for viable cell number.)
Test [3] in a line: P. aeruginosa biofilm formation inhibitors, primary screen, PAO1 strain, BacTiter-Glo luminescence, LB-PBS (AID 1144). To be noted: 12 h, higher = more signal.
Test [4] in a line: CREB reporter modulators without forskolin, primary screen, cell-based, PC12, CRE-LacZ reporter, unstimulated (AID 1145). To be noted: no forskolin, luminescence, 4.5 h, higher = more signal, called active from +8 up or from −8 down.
Test [5] can be described thus: CREB reporter modulators under forskolin, primary screen, cell-based, PC12, CRE-LacZ reporter, forskolin-stimulated (AID 1146).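 Note: PC12 cells with 6xCRE LacZ reporter stimulated by forskolin 10 µM; beta-galactosidase reporter signal reflecting CREB driven transcription.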 To be noted: luminescence, 4.5 h, higher = more signal, called active from +8 up or from −8 down.
The target in test [6] is Streptavidin (Streptomyces avidinii) (UniProt P22629). Put plainly: streptavidin binders on small-molecule microarray, primary screen, artefact control for SMM compound annotation, biophysical, 635/667 nm fluorescence (AID 1147).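 Note: signal reflects streptavidin binding to arrayed compounds as a control protein.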 To be noted: streptavidin binding, higher = more signal.
Test [7] is described as follows: small-molecule binders of probe aInhba, primary screen, biochemical, small-molecule microarray, 635/667 nm fluorescence (AID 1148).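 Note: score merges 667nm spot fluorescence with signal-to-noise for antibody binding to printed compounds.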 To be noted: higher = more signal.
The target in test [8] is Torsin-1A (Homo sapiens) (UniProt O14656). Put plainly: torsin A binders from cell lysate, primary screen, small-molecule microarray, wild-type, 635/667 nm (AID 1149). To be noted: COS7 hTOR1A-WT lysate, 635 nm fluorescence, higher = more signal.
Test [9] has the same target. As to the kind of experiment: small-molecule binders of mutant TOR1A in lysate, primary screen, cell lysate, small-molecule microarray, COS7 lysate, 635/667 nm fluorescence (AID 1150).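 Note: score pools 667 nm emission and signal to noise measuring lysate protein binding.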 To be noted: COS7 hTOR1A mutant lysate, 635 nm fluorescence, higher = more signal.
For test [10], the system named is Sonic hedgehog protein (Shh). As to the kind of experiment: small-molecule binders of Shh protein, primary screen, biochemical, small-molecule microarray, 635/667 nm fluorescence (AID 1151).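 Note: Shh protein binding to compounds spotted on small-molecule microarray slides; score combines spot fluorescence intensity with signal-to-noise across triplicate slides.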 To be noted: small-molecule microarray binding, 635 nm fluorescence; higher = more signal.

Torsin-1A (Homo sapiens), sequence (O14656 whole entry, looked up): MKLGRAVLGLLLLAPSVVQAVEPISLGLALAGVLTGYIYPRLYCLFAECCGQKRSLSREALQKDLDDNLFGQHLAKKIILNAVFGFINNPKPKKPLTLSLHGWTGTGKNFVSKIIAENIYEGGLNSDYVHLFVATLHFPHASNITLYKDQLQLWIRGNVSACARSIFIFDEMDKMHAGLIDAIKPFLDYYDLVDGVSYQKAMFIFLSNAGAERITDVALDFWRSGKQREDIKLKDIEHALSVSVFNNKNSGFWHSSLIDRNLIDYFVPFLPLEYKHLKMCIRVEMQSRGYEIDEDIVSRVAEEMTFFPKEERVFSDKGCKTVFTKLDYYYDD
Streptavidin (Streptomyces avidinii), sequence (P22629 whole entry, looked up): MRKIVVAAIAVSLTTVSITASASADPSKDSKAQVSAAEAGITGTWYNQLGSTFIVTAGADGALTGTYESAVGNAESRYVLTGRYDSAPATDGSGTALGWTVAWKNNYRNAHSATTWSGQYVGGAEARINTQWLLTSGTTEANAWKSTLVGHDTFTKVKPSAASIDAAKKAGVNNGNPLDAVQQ

`[N-]=[N+]=NCc1ccccc1[C@@H]1OC(c2ccc(OCCCO)cc2)=N[C@]1(Cc1ccccc1)C(=O)NCC(O)CO` (stereo not given in full): the composite z-score in [1] was 0.334; in test [6] it was 0.255; in test [7], 0.84; in the test with Torsin-1A (Homo sapiens) [8], 0.281; with Torsin-1A (Homo sapiens) [9] it was 0.294; in test [10], -0.492. Moreover, the z-score in test [2] was -1.58 (inactive); in test [3], 0.0756 (inactive); in test [4], 1.27 (inactive); in [5] it was -0.757 (inactive).
For `CCOC(=O)C[C@H]1[C@H](OC(=O)c2cc3ccccc3oc2=O)[C@@H](NC(=O)c2ccccc2)c2cc(OCCCO)ccc2N1C(=O)c1ccc2ccccc2n1`, the composite z-score was 0.343 in [1]; 0.865 in [6]; -0.0405 in test [7]; 0.0356 in the test with Torsin-1A (Homo sapiens) [8]; 0.611 with Torsin-1A (Homo sapiens) [9]; 0.954 in test [10]. For the same molecule, the z-score was -0.468 (inactive) in test [2], 0.594 (inactive) in test [3], 9.1 (active) in test [4] and -0.539 (inactive) in [5].
In the case of `C=CCC(OC(C)=O)[C@@H]1[C@@H](N(Cc2cc3ccccc3o2)C(=O)c2cccc3ccccc23)c2cc(OCCCO)ccc2N1C(=O)c1ccc(-c2ccccc2)cc1` (stereo not given in full), the composite z-score is 0.15 in test [1]; 0.111 in test [6]; -0.196 in test [7]; 0.736 with Torsin-1A (Homo sapiens) [8]; 0.223 with Torsin-1A (Homo sapiens) [9]; 0.464 in test [10]. The z-score was -1.82 (inactive) in [2], 0.861 (inactive) in test [3], 1.38 (inactive) in test [4] and -0.654 (inactive) in test [5].
As for `CN(C)CCCCCCNC(=O)[C@H]1C[C@H]2C(=O)N[C@@H](CCCCN)C(=O)N2[C@H]1c1cccc(OCCO)c1`, the composite z-score in test [1] turned out to be 1.73; in [6], 2.14; in [7] it was 0.778; with Torsin-1A (Homo sapiens) [8], 3.76; with Torsin-1A (Homo sapiens) [9], 3.35; in test [10], 1.43. Besides, the z-score in test [2] is 0.0574 (inactive); in test [3], 0.949 (inactive); in test [4] it was 0.688 (inactive); in test [5], 0.691 (inactive).
Turning to `NC(=O)[C@@H]1[C@H]2C(=O)O[C@H](c3ccccc3)[C@H](c3ccccc3)N2[C@H](c2ccc(O)cc2)[C@@]12C(=O)Nc1ccccc12`, the composite z-score in test [1] is -0.766; in [6] it was -0.99; in [7] it was -0.152; with Torsin-1A (Homo sapiens) [8], -2.99; with Torsin-1A (Homo sapiens) [9] it was -2.06; in test [10], 0.154. Also, the z-score in [2] is -4.14 (inactive); in test [3] it was -0.609 (inactive); in test [4] it was -0.491 (inactive); in test [5], 0.276 (inactive).
Take `O=C1C[C@@](C(=O)NCCN2CCOCC2)(c2ccc([N+](=O)[O-])cc2)[C@@H](c2ccc(CO)cc2I)N1CC12CC3CC(CC(C3)C1)C2`: the composite z-score in [1] stood at 0.92; in test [6], 0.489; in test [7], 0.134; in the test with Torsin-1A (Homo sapiens) [8], 0.97; with Torsin-1A (Homo sapiens) [9] it was 0.578; in test [10] it was 2.14. Besides, the z-score in test [2] was -5.9 (inactive); in test [3], 1.22 (inactive); in [4], -0.269 (inactive); in test [5] it was -0.435 (inactive).
Take `O=C1C[C@@](C(=O)NCCN2CCOCC2)(c2ccc([N+](=O)[O-])cc2)[C@@H](c2ccc(CO)cc2)N1CC12CC3CC(CC(C3)C1)C2`: the composite z-score in test [1] came out at 0.455; in [6] it was 0.379; in [7], 0.0154; with Torsin-1A (Homo sapiens) [8], 0.179; with Torsin-1A (Homo sapiens) [9] it was 1.21; in test [10] it was 1.37. The z-score in [2] is -5.78 (inactive); in test [3], 0.881 (inactive); in test [4], 1.62 (inactive); in test [5] it was -0.0481 (inactive).
In the case of `CC(CO)N1C(=O)[C@@H]2C3C(=O)OCCC/C=C\[C@H]3OC23C=CCN(C(C)(C)C)C(=O)[C@@H]13` (stereo not given in full), the composite z-score was -0.221 in test [1]; -0.221 in test [6]; -0.128 in [7]; 1.17 in the test with Torsin-1A (Homo sapiens) [8]; 2.21 with Torsin-1A (Homo sapiens) [9]; 0.777 in test [10]. The z-score in test [2] is 0.559 (inactive); in [3], -0.818 (inactive); in [4] it was -0.488 (inactive); in test [5], 0.636 (inactive).
As for `CCOC(=O)C[C@H]1[C@H](OC(=O)c2ccccc2-c2ccccc2)[C@@H](NC(=O)CC(C)C)c2cc(OCCCO)ccc2N1C(=O)Cc1ccc(OC)cc1`, the composite z-score in test [1] was -0.0051; in [6], 0.0802; in test [7], -0.179; with Torsin-1A (Homo sapiens) [8] it was 0.0776; in the test with Torsin-1A (Homo sapiens) [9], 0.199; in test [10], 0.222. The z-score is -0.386 (inactive) in test [2], 0.393 (inactive) in test [3], 6.91 (inactive) in [4] and 0.0967 (inactive) in test [5].
